Data as given in the supplement of paper PMC13380429.
Values without a mark were called inactive.

Test system: Vero E6 infected with SARS-CoV-2
Assay: inhibition of SARS-CoV-2 cytopathic effect; higher = more antiviral protection, active = above 15
Conditions: 48 h

SMILES | inhibition of SARS-CoV-2 cytopathic effect (1 nM) [%] | inhibition of SARS-CoV-2 cytopathic effect (8.33 nM) [%] | inhibition of SARS-CoV-2 cytopathic effect (100 nM) | inhibition of SARS-CoV-2 cytopathic effect (833.33 nM) [%] | inhibition of SARS-CoV-2 cytopathic effect (10000 nM)
C[C@H]1NC(=O)NC1=O [5-methylhydantoin-(D)] | -0.22 | -0.75 | -0.63% | -6.83 | 0.71%
Oc1c(Cl)cc(Cl)c2cccnc12 [chloroxine] | 2.69 | 2.44 | 1.43% | -0.59 | -0.15%
OC(c1ccc(-c2ccc(CN3CCN(Cc4ccncc4)CC3)cc2)c(F)c1)(C(F)(F)F)C(F)(F)F | -1.89 | 0.74 | -2.07% | -1.4 | -1.46%
CCCCC(CC)CCC(CC(C)C)OS(=O)(=O)O (stereo not given) [sodium-tetradecyl-sulfate] | 3.58 | 3.18 | 2.64% | 1.74 | 3.12%
CN1CCC(CNc2ccc3ncc(-c4cccc(OC(F)(F)F)c4)n3n2)CC1 | 2.01 | 5.2 | 2.97% | -0.97 | 19.8% (active)
CN(C[C@@H]1COCCO1)S(=O)(=O)Nc1ccc2ccc3ncc(-c4cnn(C)c4)cc3c(=O)c2c1 | -0.78 | 1.08 | -0.46% | -1.97 | -4.16%
NC(=S)N/N=C/c1ccncc1 [perchlozone] | 2.2 | 1.74 | 0.96% | 2.38 | 3.63%
O=c1ccn([C@@H]2O[C@H](COP(=O)(O)OP(=O)(O)OP(=O)(O)O)[C@@H](O)[C@H]2O)c(=O)[nH]1 | -0.655 | 1.84 | 3.83% | 2.04 | -0.735%
COc1cc(C(=S)N2CCOCC2)cc(OC)c1OC [sulmetozine] | -6.81 | -0.82 | 1.75% | -0.02 | 2.55%
CCCCNc1cc(C(=O)O)cc(S(N)(=O)=O)c1Oc1ccccc1 [bumetanide] | 0.26 | 2.83 | 0.69% | 1.71 | 1.07%
NC(N)=Nc1nc(CSCC/C(N)=N/S(N)(=O)=O)cs1 [famotidine] | -4.18 | -3.04 | 2.88% | 4.59 | -0.5%
C=C[C@](C)(O)CC[C@@H]1[C@@]2(C)CCCC(C)(C)[C@@H]2CC[C@@]1(C)O [sclareol] | 0.36 | -0.46 | -0.66% | -1.37 | -4.46%
COc1ccc(NS(=O)(=O)c2ccc(/N=N/c3ccc(O)c(C(=O)O)c3)cc2)nn1 [salazodine] | 0.92 | 3.48 | 1.53% | -1.71 | -1.01%
C#C[C@]1(O)CC[C@H]2[C@@H]3CCC4=C(CCC(=O)C4)[C@H]3CC[C@@]21C [noretynodrel] | 0.57 | 0.96 | 1.22% | -5.6 | 0.57%
C=C1C(=O)O[C@@H]2C[C@@]3(C)CCC[C@H](C)C3=C[C@H]12 [alantolactone] | -2.07 | -0.06 | -2.01% | 1.03 | 12.6%
CN1CCC2=C(C1)C(c1ccccc1)c1ccccc12 (stereo not given) [phenindamine] | -1.14 | -0.54 | 0.73% | 2.57 | 1.5%
C[C@H]1C[C@@H]2[C@H]([C@@H](O)C[C@@]3(C)[C@H]2CC[C@]3(O)C(=O)CO)[C@@]2(C)C=CC(=O)C=C12 [methylprednisolone] | 0.61 | 3.49 | -1.8% | 0.94 | 0.36%
O=C(CCCl)NCc1ccccc1 [beclamide] | -5.2 | -1.11 | 0.49% | 0.86 | -1.73%
Cc1ccc(-n2nc(C(C)(C)C)cc2NC(=O)NCc2cc(F)ccc2Oc2ccc3c(cnn3CCO)c2)cc1 [pexmetinib] | -0.97 | -3.1 | 0.01% | 5.81 | 3.62%
CCCCCCCCCCCCCCCCCCCCCCCCC(=O)O [pentacosanoic-acid] | -2.75 | -2.46 | -0.07% | -0.23 | -2.38%

SMILES | inhibition of SARS-CoV-2 cytopathic effect (1 nM) [%] | inhibition of SARS-CoV-2 cytopathic effect (8.33 nM) [%] | inhibition of SARS-CoV-2 cytopathic effect (100 nM) | inhibition of SARS-CoV-2 cytopathic effect (833.33 nM) [%] | inhibition of SARS-CoV-2 cytopathic effect (10000 nM)
O=C1OC2(c3ccccc31)c1cc(I)c(O)c(I)c1Oc1c2cc(I)c(O)c1I [erythrosine] | -2.4 | -1.04 | -2.6% | -4.79 | -12.8%
Cc1c[nH]c(=O)n(CCCN2CCN(c3ccccc3OCC(F)(F)F)CC2)c1=O | -2.56 | 0.88 | -3.18% | -1.23 | -1.99%
CN1C(C(=O)Nc2ccccn2)=C(O)c2sc(Cl)cc2S1(=O)=O [lornoxicam] | -2.9 | -0.66 | -1.36% | 0.9 | -0.69%
Oc1ccc(OCc2ccccc2)cc1 [monobenzone] | -1.3 | -1.35 | -0.07% | -0.61 | -2.93%
O=C(O)Cn1nnc(-c2cc(N3CCC(Oc4cc(F)ccc4Br)CC3)no2)n1 | -0.51 | -0.71 | 1.39% | -0.54 | 1.73%
COc1ccc(/C=C2\CCCN=C2c2cccnc2)c(OC)c1 | -0.63 | 0.1 | 0.18% | 1.08 | 2.4%
CNC(=O)c1ccccc1Nc1nc(Nc2ccc(N3CCOCC3)cc2OC)ncc1Cl | -0.14 | -2.52 | -2.14% | -3.76 | -10.9%
Cn1cc(C(=O)c2cccc3ccccc23)cc1C(=O)O [napirimus] | -0.4 | -1.83 | 0.36% | -1.9 | 1.11%
COC(=O)c1ccc(O)cc1 [methylparaben] | -0.45 | 0.03 | 2.76% | 1.99 | 2.64%
CCOCOC[C@H](C[C@H](C)C(=O)NO)NC(=O)c1ccc(Oc2ccccc2)cc1 | 4.15 | 13.5 | 5.33% | -3.29 | -6.18%
CN1CCC(=C2c3ccccc3CCc3sccc32)CC1 [pizotifen] | 2.55 | -0.27 | 0.72% | 1.5 | -3.38%
C[C@H](NC(=O)C(C)(C)Oc1ccc(C(F)(F)F)cn1)[C@@H](Cc1ccc(Cl)cc1)c1cccc(C#N)c1 [taranabant] | -0.8 | 0.33 | -2.11% | 1.39 | -5.97%
COc1cc(-n2cnc3cc(-c4ccc(Cl)cc4)sc3c2=O)ccc1OCCN1CCCC1 | -1.24 | 0.96 | 0.81% | -2.38 | 49.9% (active)
Nc1cccc2c1C(=O)N(C1CCC(=O)NC1=O)C2=O (stereo not given) [pomalidomide] | 1.4 | -0.68 | 2.15% | 0.83 | 2.41%
CC[C@@H](C(N)=O)N1CCCC1=O [levetiracetam] | 0.86 | 0.42 | 0.01% | 0.56 | -0.05%
CC[N+](C)(CC)CCC[n+]1c(-c2ccccc2)c2cc(N)ccc2c2ccc(N)cc21 [propidium-iodide] | -1.36 | -0.29 | 3.2% | 2.34 | 2.62%
COC(=O)C[C@](O)(CCCC(C)(C)O)C(=O)O[C@@H]1C(OC)=C[C@]23CCCN2CCc2cc4c(cc2[C@H]13)OCO4 [homoharringtonine] | 1.04 | 2.85 | 26.2% (active) | 4.43 | -23.7%
Clc1ccc(-c2nc3sccn3c2/C=N/OCc2ccc(Cl)c(Cl)c2)cc1 | -0.5 | -0.99 | -1.16% | -0.11 | 0.21%
N#Cc1c[nH]c2c(C(=O)N3CCN(CCc4ccc(F)cc4)CC3)cccc12 [pruvanserin] | 3.23 | -1.53 | 2.62% | 1.31 | 1.69%
COc1c(N2CCNC(C)C2)c(F)cc2c(=O)c(C(=O)O)cn(C3CC3)c12 (stereo not given) [gatifloxacin] | -0.1 | 1.9 | 0.16% | 0.37 | -2.52%
